For assay [1], the target named is T1, Ephrin type-B receptor 1 (Homo sapiens) (UniProt P54762).
T1 sequence (whole entry): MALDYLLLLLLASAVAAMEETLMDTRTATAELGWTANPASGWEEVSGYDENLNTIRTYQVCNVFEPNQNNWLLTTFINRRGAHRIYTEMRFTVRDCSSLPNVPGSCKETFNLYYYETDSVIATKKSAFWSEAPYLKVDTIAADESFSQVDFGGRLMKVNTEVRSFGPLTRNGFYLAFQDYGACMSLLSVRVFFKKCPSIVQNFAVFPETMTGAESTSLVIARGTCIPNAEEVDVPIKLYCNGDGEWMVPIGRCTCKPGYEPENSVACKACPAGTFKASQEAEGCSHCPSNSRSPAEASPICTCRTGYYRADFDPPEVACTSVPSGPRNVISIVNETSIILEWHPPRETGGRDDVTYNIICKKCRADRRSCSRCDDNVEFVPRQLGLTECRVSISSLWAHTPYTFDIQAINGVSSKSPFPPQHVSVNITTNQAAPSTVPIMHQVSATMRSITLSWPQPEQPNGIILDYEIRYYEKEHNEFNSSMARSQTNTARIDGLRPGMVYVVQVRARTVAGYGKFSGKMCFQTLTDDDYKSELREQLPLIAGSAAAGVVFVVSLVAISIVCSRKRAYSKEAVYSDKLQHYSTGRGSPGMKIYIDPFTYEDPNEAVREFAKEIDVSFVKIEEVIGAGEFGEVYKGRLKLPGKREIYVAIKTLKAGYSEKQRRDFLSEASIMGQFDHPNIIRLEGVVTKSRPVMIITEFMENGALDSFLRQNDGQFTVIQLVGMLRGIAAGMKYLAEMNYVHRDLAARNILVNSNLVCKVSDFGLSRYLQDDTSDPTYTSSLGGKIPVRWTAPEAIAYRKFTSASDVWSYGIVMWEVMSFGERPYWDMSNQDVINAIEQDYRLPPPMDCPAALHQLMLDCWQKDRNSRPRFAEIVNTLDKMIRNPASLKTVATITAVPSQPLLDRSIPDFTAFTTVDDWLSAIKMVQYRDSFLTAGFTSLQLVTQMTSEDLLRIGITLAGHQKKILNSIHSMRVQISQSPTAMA
The note with it: at 10 µM.

For assay [2], the target named is T2, Ephrin type-B receptor 2 (Homo sapiens) (UniProt P29323).
T2 sequence (whole entry): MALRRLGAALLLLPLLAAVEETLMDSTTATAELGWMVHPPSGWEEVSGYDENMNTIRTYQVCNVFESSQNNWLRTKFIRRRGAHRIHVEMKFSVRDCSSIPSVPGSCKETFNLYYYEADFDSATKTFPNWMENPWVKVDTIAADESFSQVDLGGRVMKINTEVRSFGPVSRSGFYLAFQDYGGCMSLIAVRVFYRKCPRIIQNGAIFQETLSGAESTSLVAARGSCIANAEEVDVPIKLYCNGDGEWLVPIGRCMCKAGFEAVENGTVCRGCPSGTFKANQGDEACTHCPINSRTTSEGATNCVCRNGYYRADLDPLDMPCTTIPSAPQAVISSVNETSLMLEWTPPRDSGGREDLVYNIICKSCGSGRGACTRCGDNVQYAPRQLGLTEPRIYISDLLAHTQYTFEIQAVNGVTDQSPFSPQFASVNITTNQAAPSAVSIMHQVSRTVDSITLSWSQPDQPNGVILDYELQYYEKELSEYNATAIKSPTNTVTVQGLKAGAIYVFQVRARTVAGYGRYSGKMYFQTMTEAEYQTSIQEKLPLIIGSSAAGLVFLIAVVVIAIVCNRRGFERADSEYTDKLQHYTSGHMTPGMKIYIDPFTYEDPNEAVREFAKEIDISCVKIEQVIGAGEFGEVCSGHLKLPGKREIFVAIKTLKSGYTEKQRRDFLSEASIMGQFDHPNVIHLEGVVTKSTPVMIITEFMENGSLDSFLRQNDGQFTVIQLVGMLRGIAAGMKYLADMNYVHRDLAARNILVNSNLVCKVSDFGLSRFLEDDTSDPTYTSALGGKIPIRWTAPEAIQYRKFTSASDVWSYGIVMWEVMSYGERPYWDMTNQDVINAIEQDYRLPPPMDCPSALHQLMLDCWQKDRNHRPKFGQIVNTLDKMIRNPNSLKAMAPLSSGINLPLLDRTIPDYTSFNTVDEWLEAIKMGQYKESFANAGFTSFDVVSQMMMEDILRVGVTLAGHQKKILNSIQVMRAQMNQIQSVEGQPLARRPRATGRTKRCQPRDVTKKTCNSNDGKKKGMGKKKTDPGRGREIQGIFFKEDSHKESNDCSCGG
The note with it: at 1 µM.

The target in assay [3] is T2, Ephrin type-B receptor 2 (Homo sapiens). To be noted: at 10 µM.
Assay [4] deals with T3, Ephrin type-B receptor 3 (Homo sapiens) (UniProt P54753).
T3 sequence (whole entry): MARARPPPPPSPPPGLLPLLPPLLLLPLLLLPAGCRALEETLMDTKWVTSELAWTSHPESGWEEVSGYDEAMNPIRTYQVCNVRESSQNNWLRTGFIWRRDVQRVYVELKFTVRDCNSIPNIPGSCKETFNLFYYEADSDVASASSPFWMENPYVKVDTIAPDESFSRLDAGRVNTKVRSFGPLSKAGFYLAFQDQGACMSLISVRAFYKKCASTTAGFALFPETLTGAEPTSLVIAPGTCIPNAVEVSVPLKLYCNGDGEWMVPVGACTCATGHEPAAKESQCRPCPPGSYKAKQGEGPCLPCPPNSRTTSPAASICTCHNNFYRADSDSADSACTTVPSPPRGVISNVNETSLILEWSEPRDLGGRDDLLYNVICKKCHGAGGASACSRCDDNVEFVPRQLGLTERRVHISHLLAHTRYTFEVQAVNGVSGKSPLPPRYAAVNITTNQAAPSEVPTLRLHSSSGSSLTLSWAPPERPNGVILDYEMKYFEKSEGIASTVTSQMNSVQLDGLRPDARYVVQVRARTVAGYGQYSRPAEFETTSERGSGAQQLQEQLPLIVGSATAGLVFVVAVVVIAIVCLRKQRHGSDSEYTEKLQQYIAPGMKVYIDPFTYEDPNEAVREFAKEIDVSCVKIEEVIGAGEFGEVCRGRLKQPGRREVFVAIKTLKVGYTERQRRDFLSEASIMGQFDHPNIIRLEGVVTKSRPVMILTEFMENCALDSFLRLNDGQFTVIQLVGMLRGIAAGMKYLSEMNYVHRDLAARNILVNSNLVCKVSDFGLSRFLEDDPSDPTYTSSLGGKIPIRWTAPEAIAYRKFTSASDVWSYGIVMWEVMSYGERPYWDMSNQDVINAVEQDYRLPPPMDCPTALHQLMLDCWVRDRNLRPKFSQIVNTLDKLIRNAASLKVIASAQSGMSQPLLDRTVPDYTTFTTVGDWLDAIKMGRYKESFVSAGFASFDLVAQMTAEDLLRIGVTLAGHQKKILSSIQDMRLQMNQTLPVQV
To be noted: at 1 µM.

For assay [5], the target named is T3, Ephrin type-B receptor 3 (Homo sapiens). The note with it: at 10 µM.
The target of assay [6] is T4, Ephrin type-B receptor 4 (Homo sapiens) (UniProt P54760).
T4 sequence (whole entry): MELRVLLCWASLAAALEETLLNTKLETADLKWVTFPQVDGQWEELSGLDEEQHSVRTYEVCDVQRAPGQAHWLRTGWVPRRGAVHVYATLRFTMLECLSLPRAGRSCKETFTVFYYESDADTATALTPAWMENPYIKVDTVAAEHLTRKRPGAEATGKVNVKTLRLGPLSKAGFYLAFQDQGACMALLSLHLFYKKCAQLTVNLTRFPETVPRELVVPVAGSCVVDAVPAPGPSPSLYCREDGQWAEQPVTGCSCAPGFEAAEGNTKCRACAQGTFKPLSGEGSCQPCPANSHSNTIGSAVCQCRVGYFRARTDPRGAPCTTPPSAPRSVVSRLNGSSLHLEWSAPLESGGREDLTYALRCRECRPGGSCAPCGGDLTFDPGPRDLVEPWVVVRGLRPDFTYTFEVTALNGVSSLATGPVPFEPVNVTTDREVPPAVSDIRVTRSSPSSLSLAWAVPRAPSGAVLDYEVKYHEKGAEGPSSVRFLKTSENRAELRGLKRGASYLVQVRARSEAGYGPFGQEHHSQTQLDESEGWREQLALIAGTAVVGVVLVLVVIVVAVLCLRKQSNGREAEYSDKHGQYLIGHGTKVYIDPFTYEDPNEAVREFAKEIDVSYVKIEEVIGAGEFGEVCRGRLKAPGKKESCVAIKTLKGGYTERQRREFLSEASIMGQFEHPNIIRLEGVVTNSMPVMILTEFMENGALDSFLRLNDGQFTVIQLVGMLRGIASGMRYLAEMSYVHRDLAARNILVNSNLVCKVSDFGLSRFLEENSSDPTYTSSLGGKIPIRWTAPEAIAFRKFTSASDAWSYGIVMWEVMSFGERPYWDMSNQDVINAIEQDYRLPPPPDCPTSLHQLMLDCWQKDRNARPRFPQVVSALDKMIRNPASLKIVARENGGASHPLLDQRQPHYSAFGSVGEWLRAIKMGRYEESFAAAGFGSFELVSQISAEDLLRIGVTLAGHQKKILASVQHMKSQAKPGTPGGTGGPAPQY
To be noted: at 1 µM.

Assay [7] concerns the target T4, Ephrin type-B receptor 4 (Homo sapiens). The note with it: at 10 µM.
Assay [8] deals with Receptor tyrosine-protein kinase erbB-4 (Homo sapiens) (UniProt Q15303). The note with it: at 1 µM.
Chain of Receptor tyrosine-protein kinase erbB-4 (Homo sapiens) (Q15303 whole entry): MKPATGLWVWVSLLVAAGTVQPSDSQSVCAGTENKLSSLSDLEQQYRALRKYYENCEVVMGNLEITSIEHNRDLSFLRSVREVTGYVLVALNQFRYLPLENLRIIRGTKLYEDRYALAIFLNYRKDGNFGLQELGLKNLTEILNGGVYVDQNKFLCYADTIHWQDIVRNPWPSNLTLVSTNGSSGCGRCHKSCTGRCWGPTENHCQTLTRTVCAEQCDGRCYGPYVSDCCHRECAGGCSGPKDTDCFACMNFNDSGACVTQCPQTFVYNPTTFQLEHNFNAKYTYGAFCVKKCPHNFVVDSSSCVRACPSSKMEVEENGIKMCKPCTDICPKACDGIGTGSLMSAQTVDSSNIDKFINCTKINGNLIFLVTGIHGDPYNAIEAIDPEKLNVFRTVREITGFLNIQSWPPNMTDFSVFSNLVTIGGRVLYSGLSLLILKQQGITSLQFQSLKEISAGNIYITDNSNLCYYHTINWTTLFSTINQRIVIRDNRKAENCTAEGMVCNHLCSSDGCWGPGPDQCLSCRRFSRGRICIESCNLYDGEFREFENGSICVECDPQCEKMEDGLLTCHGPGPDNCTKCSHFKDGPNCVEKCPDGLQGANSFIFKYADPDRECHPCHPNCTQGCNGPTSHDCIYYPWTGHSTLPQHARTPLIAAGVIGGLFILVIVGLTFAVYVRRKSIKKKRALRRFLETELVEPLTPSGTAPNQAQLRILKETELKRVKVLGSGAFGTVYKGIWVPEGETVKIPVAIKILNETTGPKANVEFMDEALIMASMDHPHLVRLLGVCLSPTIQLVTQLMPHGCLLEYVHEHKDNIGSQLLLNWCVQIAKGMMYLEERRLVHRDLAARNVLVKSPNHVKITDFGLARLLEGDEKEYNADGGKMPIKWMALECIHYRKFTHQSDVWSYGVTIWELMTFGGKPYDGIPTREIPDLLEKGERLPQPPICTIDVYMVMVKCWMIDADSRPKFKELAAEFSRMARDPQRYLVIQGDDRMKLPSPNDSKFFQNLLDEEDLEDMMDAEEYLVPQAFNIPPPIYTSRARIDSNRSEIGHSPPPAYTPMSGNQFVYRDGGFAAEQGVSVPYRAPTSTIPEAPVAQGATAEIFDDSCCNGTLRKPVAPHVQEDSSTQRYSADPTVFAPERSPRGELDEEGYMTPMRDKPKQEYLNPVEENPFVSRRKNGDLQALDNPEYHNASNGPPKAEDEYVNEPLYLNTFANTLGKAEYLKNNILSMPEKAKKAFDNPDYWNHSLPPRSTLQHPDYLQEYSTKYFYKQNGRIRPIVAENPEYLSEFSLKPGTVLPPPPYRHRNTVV
Assay [9] has the same target. The note with it: at 10 µM.
Assay [10] deals with Focal adhesion kinase 1 (Homo sapiens) (UniProt Q05397). The note with it: at 1 µM.
Chain of Focal adhesion kinase 1 (Homo sapiens) (Q05397 2-1052 limits assumed): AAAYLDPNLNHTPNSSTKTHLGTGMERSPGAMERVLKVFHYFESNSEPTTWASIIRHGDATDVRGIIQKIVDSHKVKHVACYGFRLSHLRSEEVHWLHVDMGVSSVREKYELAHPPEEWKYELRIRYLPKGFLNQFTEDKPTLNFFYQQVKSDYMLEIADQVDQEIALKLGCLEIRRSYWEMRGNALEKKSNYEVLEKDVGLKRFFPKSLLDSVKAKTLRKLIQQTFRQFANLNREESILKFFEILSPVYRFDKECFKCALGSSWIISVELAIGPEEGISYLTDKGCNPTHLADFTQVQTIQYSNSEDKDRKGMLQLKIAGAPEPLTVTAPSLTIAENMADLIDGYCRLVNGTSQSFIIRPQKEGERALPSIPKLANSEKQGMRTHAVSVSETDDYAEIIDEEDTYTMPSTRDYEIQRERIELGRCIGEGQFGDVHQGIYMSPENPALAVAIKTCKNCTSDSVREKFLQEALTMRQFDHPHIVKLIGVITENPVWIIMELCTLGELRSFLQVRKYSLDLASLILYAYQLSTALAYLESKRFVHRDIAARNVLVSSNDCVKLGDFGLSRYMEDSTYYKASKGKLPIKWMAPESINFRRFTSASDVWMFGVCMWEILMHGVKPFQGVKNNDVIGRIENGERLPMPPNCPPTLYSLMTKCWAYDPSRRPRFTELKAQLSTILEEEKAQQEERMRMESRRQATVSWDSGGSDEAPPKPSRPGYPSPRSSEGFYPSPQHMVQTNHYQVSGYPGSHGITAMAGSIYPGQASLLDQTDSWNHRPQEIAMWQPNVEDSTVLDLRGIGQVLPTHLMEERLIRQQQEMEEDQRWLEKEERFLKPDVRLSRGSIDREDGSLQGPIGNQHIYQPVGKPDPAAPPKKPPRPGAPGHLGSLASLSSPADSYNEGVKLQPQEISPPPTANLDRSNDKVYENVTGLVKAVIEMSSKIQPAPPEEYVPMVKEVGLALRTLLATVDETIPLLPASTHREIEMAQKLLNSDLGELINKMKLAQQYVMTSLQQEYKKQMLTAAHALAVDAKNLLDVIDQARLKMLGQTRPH

Here are results for 1 compound from ChEMBL document CHEMBL2218924, “A broad activity screen in support of a chemogenomic map for kinase signalling research and drug discovery” (Biochem J, 2013).

As a reminder, the residual activity is the signal under treatment as a percentage of the control signal. In the case of `CC[n+]1c(/C=C/N(C)c2ccccc2)n(-c2ccccc2)c2ccc(-c3nc4ccccc4s3)cc21`, the residual activity in assay [1] was 56%; in assay [2] it was 136%; in [3] it was 129%; in assay [4], 131% (inactive); in assay [5] it was 160%; in assay [6], 114%. Further, the residual activity came to 159% in assay [7], 79% in assay [8], 99% in assay [9] and 144% in assay [10].
